{"source": "the supplement of paper PMC10681739"}
{"biological_target": "T1, ETS1 (UniProt P14921)", "T1 sequence": "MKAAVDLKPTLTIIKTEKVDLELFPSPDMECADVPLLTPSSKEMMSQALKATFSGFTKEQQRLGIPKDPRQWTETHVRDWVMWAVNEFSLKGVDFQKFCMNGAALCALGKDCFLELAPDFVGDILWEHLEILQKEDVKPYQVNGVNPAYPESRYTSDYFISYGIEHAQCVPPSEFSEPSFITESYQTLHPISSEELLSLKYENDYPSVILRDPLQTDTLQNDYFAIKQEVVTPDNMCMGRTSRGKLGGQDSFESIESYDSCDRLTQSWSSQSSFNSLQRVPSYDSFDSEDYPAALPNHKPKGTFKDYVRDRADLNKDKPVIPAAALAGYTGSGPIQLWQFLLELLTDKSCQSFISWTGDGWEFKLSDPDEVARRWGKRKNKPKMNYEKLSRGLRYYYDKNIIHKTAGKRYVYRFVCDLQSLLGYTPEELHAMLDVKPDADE", "assay": "ETS1 binding intensity (PBM fluorescence) in presence of RUNX1, normalised to ETS1-only experiment (arbitrary fluorescence units); higher = stronger binding", "conditions": "ETS1 concentration 1 nM; RUNX1 concentration 25 nM"}
{"sequence": "ATGGCGGAGCGGAAGTCCCAGCCACAACGCGAAAAG", "ETS1 binding intensity": 5670}
{"sequence": "CCCACTGATAAGACAGGATGTGGTAAAGAAGCCAGC", "ETS1 binding intensity": 22800}
{"sequence": "AGCCGCCACTTCCTGTCTCTGCGGGTGCATGCTCTT", "ETS1 binding intensity": 5990}
{"sequence": "CCTGTACGGAAGCTACTCTGGTTTCATGTGGTTTCA", "ETS1 binding intensity": 654}
{"sequence": "GCCACAGCCGGAAGCAGGCTGACCACAAGTGCTAAG", "ETS1 binding intensity": 18700}
{"sequence": "CCCTGGACGGGAAGCGGCGGCCAGATCCGCAAGCCC", "ETS1 binding intensity": 747}
{"sequence": "TACGTCACTTCCGGGCCGCCGTCCTGCGGGCAAGGG", "ETS1 binding intensity": 3920}
{"sequence": "GGTTCTCTAGGGAGAGGATGTGGGTTTGTCTCTGGG", "ETS1 binding intensity": 6540}
{"sequence": "GTGCTAAGTGAGGAAGTGCAGTTTACCGCACGGTGG", "ETS1 binding intensity": 2410}
{"sequence": "GAAGAGAAAGGAAACGGCTCGCGGTTTCTGGGGTTC", "ETS1 binding intensity": 3150}
{"sequence": "CCTCGCCCCCTTCCGCACCCACCCCACCGCGCTCCG", "ETS1 binding intensity": 786}
{"sequence": "GCGCAGGTCCCGGATGTTGCGGACAGTATGAGGCAA", "ETS1 binding intensity": 4560}
{"sequence": "GGGGCTGGGAAAGGATGTGGTAAGGGCCAGTCAGTC", "ETS1 binding intensity": 3240}
{"sequence": "TGGTGCCAAACATCCGCTAGCCACAGAAAAACCGAC", "ETS1 binding intensity": 1170}
{"sequence": "GGGAGGCCCCATCCTGTGTGGCTGTGGCTTTTGCCT", "ETS1 binding intensity": 451}
{"sequence": "GTTCAGCGGACGGCTTCCTGCGGCTTGCTGGGGCCG", "ETS1 binding intensity": 462}
{"sequence": "TTGACTCGGGAATGTCCGGTCGTGGTAAGCAGGGTG", "ETS1 binding intensity": 858}
{"sequence": "GGCCGGGGGCAGGAAGCTGCGGCGCTGGCTCCCCCC", "ETS1 binding intensity": 3390}
{"sequence": "GATGGTGTCTTTTGGGGATGTGGGTTTGGGGGATGG", "ETS1 binding intensity": 1610}
{"sequence": "CTTAGTGTTTGAGGATGTGGGTTTTACAATCAGATC", "ETS1 binding intensity": 2490}
{"sequence": "CAACGGCGTAGCCGGAAGTCAGTGGTTTTCGCCCCA", "ETS1 binding intensity": 18200}
